Each structure is given as a SMILES string. The whole screen tested about 63,000 compounds, of which about 1,100 (1.7%) were called active. What follows is part of a selection rich in actives, with near analogues and random picks from the rest. Entries with a potency or affinity are not part of this list. Unmarked numbers belong to inactive results.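 Rule for the calls: active = compounds whose percent cytotoxicity in the single-dose primary screen, scaled between solvent and toxic-drug controls, exceeds 50; inactive = the rest.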

This experiment in a line: viability loss of HPDE-C7K cells – cell-based, fluorescence, HTS, primary screen (AID 431).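 Note: 0% = DMSO solvent wells and 100% = doxorubicin-treated wells.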 To be noted: HPDE-C7K KRASV12 cells, Alamar Blue viability, 48 h; at 10 µM; stronger effect = higher value. For orientation: The colour change of resazurin is a common sign of viable cells or microbes.
`Cc1c(NC(=O)CSc2nnnn2Cc2ccccc2)c(=O)n(-c2ccccc2)n1C`: the cytotoxicity was -13.5%.
The same measure for `COc1ccc(C2=NOC(C(=O)NCCCN3CCOCC3)C2)cc1` (stereo not drawn): 1.1%; for `COc1cc(CC(=O)NCc2ccc3c(c2)OCO3)cc(OC)c1OC`: -11.8%.
`N#Cc1c2c(c(=S)n(-c3ccccc3)c1N)CCCC2`: the cytotoxicity is 0.5%.
Under `CCOC(=O)c1[nH]c2ccc(F)cc2c1NC(=O)CN1CCc2cc(OC)c(OC)cc2C1` stands -3.4%; under `CCCc1nc(N2CCOCC2)c(C#N)c2c1CCCC2`, -0.6%; under `Clc1ccc(C2=Nn3c(nnc3-c3n[nH]c4c3CCC4)SC2)cc1`, 25.9%.
Take `CCCc1nc(-c2cc3ccc(C)cc3[nH]c2=O)no1`: the cytotoxicity is 6.3%.
As for `Cc1cccc(C(=O)NC2CC3CCCC(C2)N3C(=O)NC2CCCCC2)c1` (stereo not drawn), the cytotoxicity was -1.9%.
Under `CC(=O)C1=C(C)NC(SCC(=O)c2ccc(F)cc2)=C(C#N)C1c1ccco1` (stereo not drawn) stands 90.5% (active); under `CCn1c(C(=O)NCc2ccccn2)cc2sccc21`, -5.6%; under `CCN(Cc1ccccc1)Cc1c(F)cccc1F`, -14.3%.
Under `COC(=O)c1ccccc1NS(=O)(=O)c1ccc(O)c(C(=O)O)c1` stands 19.7%; under `Cc1c(NC(=O)COC(=O)c2cc3c4ccccc4n(C)c3s2)c(=O)n(-c2ccccc2)n1C`, 19.8%.
Under `OCc1ccnc2c(O)cccc12` stands 11.7%.
As to `CCN(CC)c1ccc(NC(=O)c2cc(OC)cc(OC)c2)c(C)c1`, the cytotoxicity was 59.9% (active).
The same measure for `Cc1ccc(C2C=C(c3ccccc3OC(F)F)Nc3ncnn32)cc1` (stereo not drawn): -1.8%; for `COc1cc(C2C(C#N)=C(C)NC3=C2C(=O)CC(C)(C)C3)cc(OC)c1O` (stereo not drawn): 6.8%; for `CCC1CCCCN1c1nc(-c2cccc(OC)c2O)nc2ccccc12` (stereo not drawn): 8.3%.
Consider `CC(C)Cc1nc(C(N)=O)c2[nH]c(=O)n(-c3ccc(F)cc3)c2n1`, for which the cytotoxicity was -1.8%.
Under `O=C(CC1Sc2ccccc2NC1=O)Nc1cccc(C(=O)O)c1` (stereo not drawn) stands 2.1%; under `O=C(Oc1ccc2c(c1)OCO2)c1cc2c(s1)CCC2`, 66.1% (active); under `CN(C)c1oc(-c2ccc(OCc3ccccc3)cc2)nc1C#N`, -8.5%.
The same measure for `CS(=O)(=O)N1CCc2cc(S(=O)(=O)N3CCN(Cc4ccc5c(c4)OCO5)CC3)ccc21`: 7.7%; for `O=C(Nc1ccccc1)NC1(C(=O)NCCCN2CCOCC2)CCCCC1`: 0.6%.
The same measure for `Cc1cc(C)c2c(CN3CCN(C)CC3)cc(=O)oc2c1`: 9.6%; for `CCC(=O)Nc1cc(NC(=O)CSc2ncc(-c3ccc(F)cc3)n2Cc2ccco2)ccc1C`: 3.3%.
On to `CC(=O)OCCNc1cc(N2CCN(C)CC2)c2noc3c2c1C(=O)c1ccccc1-3`, for which the cytotoxicity was 16.8%.
Under `FC(F)(F)c1ccccc1Nc1nccs1` stands 14.9%; under `O=C(N1CCOCC1)N1CCN(c2ccccn2)CC1`, -19.2%.
Consider `N#Cc1cc2c(nc1SCC(=O)Nc1sc3c(c1C#N)CCC3)CCCCC2`, for which the cytotoxicity is 23%.
The same measure for `O=C(c1cccc(C(=O)N2CCN(c3ncccn3)CC2)c1)N1CCN(c2ncccn2)CC1`: -2.4%; for `N#Cc1c(N2CCCC2)nc(N)c2c(N)nc(N3CCCC3)cc12`: -2.8%; for `COc1cc(C2Nc3cccc4cccc(c34)N2)ccc1OC(C)=O`: 50.8% (active).
Turning to `c1ccc(-c2nnc(-c3ccccn3)nn2)nc1`, the cytotoxicity is 8.9%.
On to `Cc1ccc(NC(=O)Cn2c(=O)n(Cc3ccco3)c(=N)c3c4c(sc32)COC(C)(C)C4)cc1`, for which the cytotoxicity was 23%.
The same measure for `COC(=O)c1ccc(CSc2nc3c(cnn3-c3ccc(F)cc3)c(=O)[nH]2)o1`: 1.7%.
Regarding `CCOC(=O)c1[nH]c2ccc(OCC)cc2c1NC(=O)CN1CCN(c2ccccc2)CC1`, the cytotoxicity is 7.4%.
Under `CCCNc1cc(=O)n(C)c(=O)n1C` stands 9.9%; under `O=C(Cc1ccc(Cl)cc1)Nc1ccc(N2CCN(C(=O)c3ccco3)CC2)c(Cl)c1`, 21.6%.
Under `CCOC(=O)CS(=O)(=O)c1ccc2ccccc2c1` stands -6.4%; under `Cc1noc(C)c1S(=O)(=O)Nc1ccc(C(=O)N2CCN(c3ccc(Cl)cc3)CC2)cc1`, -5.4%; under `CCOC(=O)N1CCN(C(=O)c2cc(-c3ccc(OCC)cc3)nc3ccccc23)CC1`, 63.5% (active).
The same measure for `O=C(CSc1nnc(Cc2ccccc2)o1)N1CCc2ccccc21`: -9.6%; for `COc1ccc2nc(NC(=O)c3cnccn3)sc2c1`: 4.7%.
On to `CC(C)(C)OC(=O)N[C@@H](Cc1ccccc1)c1nnc(S(=O)(=O)Cc2cccc(F)c2)o1`, for which the cytotoxicity is -21.9%.
The same measure for `COc1cc2c(cc1OC)C(C)N(C(=O)Cn1ncc3c1-c1ccccc1OC3)CC2` (stereo not drawn): -1.4%; for `O=S(=O)(Nc1cccc(-c2cn3ccsc3n2)c1)c1ccc(F)cc1`: 42.2%.
Consider `CCOC(=O)N1CCN(C(=O)Nc2ccc(Cl)cc2Cl)CC1`, for which the cytotoxicity is 0.2%.
Under `Cc1ccc2cccc(OC(=O)c3ccc4c(c3)OCCO4)c2n1` stands 54.5% (active); under `CC(=O)Nc1ccc(S(=O)(=O)N2CCC(NC(C)=O)(c3cccc(F)c3)CC2)cc1`, 8%; under `N#C/C(=C(\O)c1ccco1)c1ccccn1`, -1.4%.
Consider `CNC(=O)C1CCC(=O)N1Cc1ccc(C)cc1` (stereo not drawn), for which the cytotoxicity is -0.7%.
The same measure for `Cc1nnc(NC(=O)Nc2cccc(Cl)c2)s1`: 12.5%; for `COc1ccc(Nc2cc(C)nc(-n3nc(C)cc3C)n2)cc1`: 79.2% (active); for `CC(=O)c1sc(NC(=O)c2ccco2)nc1-c1ccccc1`: 6.3%.
As for `COc1ccccc1-c1nnc2n1N=C(C)CS2`, the cytotoxicity is -13.6%.
The same measure for `CCOC(=O)N1CCN(C2=CC(=O)OC23CCCCC3)CC1`: 3.3%; for `Cc1oc(C)c2c(=O)ccc3c(c12)OC(N)=C(C#N)C3c1ccccc1` (stereo not drawn): -7.8%; for `Cc1ccc(Cl)cc1N1CCN(Cc2nc3c(c(=O)[nH]c(=O)n3C)n2Cc2ccccc2F)CC1`: 117% (active).
Under `COc1ccc(N2CC(O)=C(c3nc4ccccc4s3)C2=N)cc1` stands 9.4%.
For the compound `CCOC(=O)c1sc(NC(=O)CSc2nc3c(cc2C#N)CCC3)c(C#N)c1C`, the cytotoxicity is -0.1%.
On to `Cc1sc2ncnc(SCc3ccco3)c2c1C`, for which the cytotoxicity is -15.5%.

For the origin of these results see PubChem BioAssay AID431 (Sanford-Burnham Center for Chemical Genomics, 2006).
